For one experiment, the target named is Albumin (Bos taurus) (UniProt P02769). As to the kind of experiment: bovine serum albumin binders on microarray, profiling panel, artefact control for SMM control protein annotation, biochemical, small-molecule microarray, Alexa647 label, 635/667 nm fluorescence (AID 1118).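 Note: score merges 667 nm emission intensity and signal-to-noise per printed compound spot.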 Particulars: BSA-A647 binding, fluorescence 635 nm, higher = more signal.
Experiment [1] is described as follows: small-molecule microarray binders of probe aXIP, primary screen, biochemical, NeuroSMM set, 635/667 nm fluorescence (AID 1119).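 Note: probe is the protein aXip251-270 applied at 1 µg/mL to compound-printed slides; binding of probe to printed compounds measured as 667 nm fluorescence plus signal to noise.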 To be noted: higher = more signal, called active from +8 up or from −8 down.
Experiment [2] is described as follows: small-molecule binders of probe aNOTCH3, primary screen, biochemical, small-molecule microarray, 635/667 nm fluorescence (AID 1120).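 Note: probe is a biotin-tagged antibody raised against NOTCH3 rather than NOTCH3 protein; score merges spot fluorescence near 667 nm with spot signal to noise.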 To be noted: higher = more signal.
Experiment [3] is described as follows: small-molecule binders of probe aNOTCH2, primary screen, biochemical, small-molecule microarray, 635/667 nm fluorescence (AID 1121).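 Note: score merges feature fluorescence read at 667 nm with its signal to noise.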 To be noted: higher = more signal.
Experiment [4] deals with Carbonic anhydrase 2 (Homo sapiens) (UniProt P00918). As to the kind of experiment: CAII small-molecule binders, profiling panel, biochemical, small-molecule microarray, Alexa647-labelled CAII (AID 1122). Particulars: CAII-A647 binding fluorescence, higher = more signal.
Experiment [5] in a line: COS7 lysate on small-molecule microarray, probe aHis, 635 nm (AID 1123).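 Note: z-score combines 667nm fluorescence intensity with signal-to-noise per printed compound spot.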 To be noted: COS7 cell lysate, fluorescence, higher = more signal.
The nature of experiment [6]: compound binding in COS7 lysate, probe aLAP1, primary screen, cell lysate, small-molecule microarray (AID 1124).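 Note: lysate comes from COS7 cells expressing LAP1 and is applied at 0.3 µg/mL; score merges spot fluorescence near 667 nm with signal-to-noise over triplicate slides.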 Particulars: probe aLAP1, fluorescence, higher = more signal.
A further experiment deals with Sam68 (KHDRBS1). Kind of experiment: Sam68 small-molecule binders, primary screen, biochemical, small-molecule microarray, 635 nm fluorescence (AID 1125).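 Note: score merges 667 nm channel intensity with signal to noise over triplicate slides.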 Particulars: small-molecule microarray binding, higher = more signal.
For experiment [7], the system named is Chordin-like protein 2 (CHRDL2). As to the kind of experiment: CHRDL2 small-molecule binders, primary screen, biochemical, small-molecule microarray, 635 nm fluorescence (AID 1126).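 Note: printed compound slides probed with Chrdl2 protein at 4 µg/mL for 1 h at 4 C; score merges 667 nm emission intensity with signal to noise over three replicate slides.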 To be noted: small-molecule microarray binding, fluorescence 635 nm; higher = more signal.
For experiment [8], the target named is Concanavalin-A (Canavalia ensiformis) (UniProt P02866). As to the kind of experiment: ConA small-molecule binders, primary screen, artefact control for SMM control protein annotation, biochemical, small-molecule microarray, Alexa647 label, 635 nm (AID 1127).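 Note: z combines 667 nm emission intensity with signal-to-noise across three replicate slides.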 Particulars: ConA-A647 binding fluorescence, higher = more signal.
Experiment [9] can be described thus: anti-His antibody binders, primary screen, artefact control for SMM control protein annotation, biochemical, small-molecule microarray, 635 nm fluorescence (AID 1128).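 Note: score merges feature fluorescence with signal-to-noise for each printed compound spot.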 To be noted: anti-His Alexa647 antibody binding, higher = more signal.
Experiment [10] concerns Human papillomavirus type 1a E7 protein (residues 1-88). Kind of experiment: HPV1a E7 small-molecule binders, primary screen, biochemical, small-molecule microarray, residues 1-88, 635 nm (AID 1129). Particulars: small-molecule microarray binding, fluorescence 635 nm; higher = more signal.
Experiment [11] deals with Focal adhesion kinase 1 (Homo sapiens) (UniProt Q05397). Kind of experiment: small-molecule microarray binders of FAK, primary screen, biochemical, 635/667 nm fluorescence, BSA, DTT (AID 1130).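 Note: composite of spot emission at 667 nm and signal to noise over triplicate slides.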 Particulars: PTK2 binding, 635 nm fluorescence, higher = more signal.
Experiment [12] relates to Fibrinogen (Alexa647-labelled). Kind of experiment: fibrinogen binders on compound microarrays, profiling panel, artefact control for SMM control-protein annotation, biochemical, small-molecule microarray, 635/667 nm fluorescence (AID 1131).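 Note: z-score merges 667 nm fluorescence with per-spot signal-to-noise over triplicate slides.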 To be noted: fibrinogen-A647 binding fluorescence, higher = more signal.
The target of experiment [13] is Follistatin (Homo sapiens) (UniProt P19883). Kind of experiment: follistatin binders on small-molecule microarrays, primary screen, biochemical, small-molecule microarray, 635/667 nm fluorescence (AID 1132). Particulars: FST binding, 635 nm fluorescence, higher = more signal.
Experiment [14] has as its target Fibroblast growth factor 2 (Homo sapiens) (UniProt P09038). As to the kind of experiment: FGF2 binders on small-molecule microarrays, primary screen, biochemical, small-molecule microarray, 635/667 nm fluorescence (AID 1133). To be noted: small-molecule microarray binding, FGF2, fluorescence 635/667; higher = more signal.
Experiment [15] is described as follows: mitochondrial membrane potential change in A549 cells, profiling panel, cell-based, JC-1 fluorescence, basal, 24 h, 100 nL (AID 1138).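 Note: A549 lung adenocarcinoma cells under basal conditions with no added stimulus; test concentration not given here.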 To be noted: higher = more signal.
The next experiment deals with Lefty1. As to the kind of experiment: Lefty1 binders on small-molecule microarrays, primary screen, biochemical, small-molecule microarray, 635/667 nm fluorescence (AID 1139). Particulars: small-molecule microarray binding, fluorescence 635/667; higher = more signal.
In experiment [16] the test system is wheat germ agglutinin (Triticum aestivum), Alexa647-labelled. Kind of experiment: wheat germ agglutinin binders on compound microarrays, profiling panel, artefact control for SMM control-protein annotation, biochemical, small-molecule microarray, 635/667 nm fluorescence (AID 1140).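 Note: score merges 667 nm feature emission with signal to noise over triplicate slides.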 Particulars: WGA-A647 binding, 635 nm fluorescence, higher = more signal.
Experiment [17] addresses Luciferin 4-monooxygenase (Photinus pyralis) (UniProt P08659). As to the kind of experiment: firefly luciferase enzyme inhibitors, primary screen, biochemical, luminescence, purified enzyme, 2006 set (AID 1141).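 Note: cell-free assay with purified firefly luciferase at 100 ng per well in PBS; test concentration not given here.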 Particulars: SteadyGlo luminescence, 30 min, higher = more signal, called active from +8 up or from −8 down.

Calls of active or inactive are those of the source.

Fibroblast growth factor 2 (Homo sapiens), sequence (P09038 whole entry, looked up): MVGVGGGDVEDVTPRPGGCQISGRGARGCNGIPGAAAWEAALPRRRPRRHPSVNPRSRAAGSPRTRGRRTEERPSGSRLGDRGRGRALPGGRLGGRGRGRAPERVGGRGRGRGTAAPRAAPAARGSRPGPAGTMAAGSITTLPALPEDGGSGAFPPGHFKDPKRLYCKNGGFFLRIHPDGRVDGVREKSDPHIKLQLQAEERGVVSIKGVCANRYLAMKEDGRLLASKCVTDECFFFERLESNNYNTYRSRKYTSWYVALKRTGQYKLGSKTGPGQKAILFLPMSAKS
Follistatin (Homo sapiens), sequence (P19883 whole entry, looked up): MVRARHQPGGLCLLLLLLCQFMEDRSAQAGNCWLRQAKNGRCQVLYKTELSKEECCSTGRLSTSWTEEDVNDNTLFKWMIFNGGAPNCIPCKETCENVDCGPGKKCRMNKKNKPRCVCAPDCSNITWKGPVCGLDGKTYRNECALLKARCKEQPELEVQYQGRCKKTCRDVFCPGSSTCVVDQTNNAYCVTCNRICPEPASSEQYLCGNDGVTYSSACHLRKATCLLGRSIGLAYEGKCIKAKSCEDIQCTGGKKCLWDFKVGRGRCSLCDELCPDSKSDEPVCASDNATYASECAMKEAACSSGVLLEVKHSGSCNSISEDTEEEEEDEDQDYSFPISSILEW
Luciferin 4-monooxygenase (Photinus pyralis), sequence (P08659 whole entry, looked up): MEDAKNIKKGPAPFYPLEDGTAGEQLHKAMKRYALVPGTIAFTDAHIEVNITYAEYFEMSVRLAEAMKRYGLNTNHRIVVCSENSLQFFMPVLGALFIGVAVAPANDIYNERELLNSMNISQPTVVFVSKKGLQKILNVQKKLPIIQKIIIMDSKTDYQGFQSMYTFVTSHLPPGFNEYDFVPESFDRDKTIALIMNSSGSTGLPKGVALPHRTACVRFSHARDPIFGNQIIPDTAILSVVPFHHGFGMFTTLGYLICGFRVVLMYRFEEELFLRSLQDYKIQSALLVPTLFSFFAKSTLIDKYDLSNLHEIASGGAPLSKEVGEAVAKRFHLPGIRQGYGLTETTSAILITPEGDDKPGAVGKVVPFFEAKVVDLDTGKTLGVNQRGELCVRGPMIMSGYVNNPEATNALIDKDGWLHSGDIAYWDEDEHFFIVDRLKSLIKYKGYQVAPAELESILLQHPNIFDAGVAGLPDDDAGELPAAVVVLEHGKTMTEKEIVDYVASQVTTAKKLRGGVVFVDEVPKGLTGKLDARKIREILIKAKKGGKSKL
Focal adhesion kinase 1 (Homo sapiens), sequence (Q05397 whole entry, looked up): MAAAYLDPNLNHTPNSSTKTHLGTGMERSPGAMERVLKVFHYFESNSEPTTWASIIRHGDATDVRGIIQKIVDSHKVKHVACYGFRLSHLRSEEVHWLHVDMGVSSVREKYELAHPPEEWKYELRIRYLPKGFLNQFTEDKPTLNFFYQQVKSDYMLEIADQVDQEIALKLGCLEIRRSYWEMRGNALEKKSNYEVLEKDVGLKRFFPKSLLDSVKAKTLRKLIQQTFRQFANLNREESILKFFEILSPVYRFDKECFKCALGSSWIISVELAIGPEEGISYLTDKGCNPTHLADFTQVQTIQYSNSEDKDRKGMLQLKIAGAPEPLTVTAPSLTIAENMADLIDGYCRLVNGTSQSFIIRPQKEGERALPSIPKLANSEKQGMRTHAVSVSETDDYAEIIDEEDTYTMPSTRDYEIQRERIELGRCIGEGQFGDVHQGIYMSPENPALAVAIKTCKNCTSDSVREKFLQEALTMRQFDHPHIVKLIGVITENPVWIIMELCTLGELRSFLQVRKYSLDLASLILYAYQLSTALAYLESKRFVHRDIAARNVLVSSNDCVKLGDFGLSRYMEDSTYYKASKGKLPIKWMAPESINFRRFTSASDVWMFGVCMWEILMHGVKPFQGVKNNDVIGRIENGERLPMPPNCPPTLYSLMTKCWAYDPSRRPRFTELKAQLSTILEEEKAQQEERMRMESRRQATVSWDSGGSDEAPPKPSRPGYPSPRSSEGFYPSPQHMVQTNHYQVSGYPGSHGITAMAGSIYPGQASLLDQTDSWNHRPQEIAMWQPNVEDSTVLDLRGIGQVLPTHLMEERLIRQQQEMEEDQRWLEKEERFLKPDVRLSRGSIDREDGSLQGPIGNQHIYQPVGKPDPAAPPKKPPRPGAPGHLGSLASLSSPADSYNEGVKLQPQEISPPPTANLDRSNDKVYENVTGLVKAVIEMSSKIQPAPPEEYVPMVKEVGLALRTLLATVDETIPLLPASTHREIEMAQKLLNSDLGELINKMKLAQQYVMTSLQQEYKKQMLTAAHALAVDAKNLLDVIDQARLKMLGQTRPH
Albumin (Bos taurus), sequence (P02769 whole entry, looked up): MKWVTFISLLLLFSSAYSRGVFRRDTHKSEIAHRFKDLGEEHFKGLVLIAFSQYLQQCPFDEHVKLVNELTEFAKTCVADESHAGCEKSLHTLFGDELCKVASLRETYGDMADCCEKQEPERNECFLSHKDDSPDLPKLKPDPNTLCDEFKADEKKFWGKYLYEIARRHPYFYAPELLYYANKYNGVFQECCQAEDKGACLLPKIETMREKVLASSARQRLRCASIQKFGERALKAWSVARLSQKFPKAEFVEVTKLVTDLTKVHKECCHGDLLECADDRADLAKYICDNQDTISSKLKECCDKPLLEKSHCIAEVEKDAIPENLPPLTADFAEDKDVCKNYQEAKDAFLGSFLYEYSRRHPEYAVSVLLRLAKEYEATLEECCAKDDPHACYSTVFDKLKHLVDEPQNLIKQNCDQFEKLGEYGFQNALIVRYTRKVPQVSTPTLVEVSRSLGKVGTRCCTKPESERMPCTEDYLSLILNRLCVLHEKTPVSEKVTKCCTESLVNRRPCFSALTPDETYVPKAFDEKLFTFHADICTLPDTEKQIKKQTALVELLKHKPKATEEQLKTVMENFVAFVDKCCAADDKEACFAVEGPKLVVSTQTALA
Concanavalin-A (Canavalia ensiformis), sequence (P02866 whole entry, looked up): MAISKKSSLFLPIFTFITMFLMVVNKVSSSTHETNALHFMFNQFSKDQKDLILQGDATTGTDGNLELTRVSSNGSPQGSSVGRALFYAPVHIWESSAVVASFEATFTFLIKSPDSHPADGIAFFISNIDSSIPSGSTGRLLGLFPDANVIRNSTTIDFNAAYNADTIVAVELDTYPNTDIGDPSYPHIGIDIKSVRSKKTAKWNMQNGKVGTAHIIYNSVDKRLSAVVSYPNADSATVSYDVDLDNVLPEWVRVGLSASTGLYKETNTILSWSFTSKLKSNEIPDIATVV

Turning to `CCc1cc2c(nc1CC)CCN(CCC(C)=NOC(C)CN1CCCc3nc(C)c(C)cc31)C2` (stereo not given), the composite z-score is 0.263 in the experiment with Albumin (Bos taurus); 0.724 in [2]; 0.271 in [3]; 0.461 in [4]; 1.18 in experiment [5]; 0.0412 in [6]. The composite z-score in the experiment on Sam68 (KHDRBS1) is 1.29; in [7] it was 0.726; in experiment [8], 0.952; in [9], -0.295; in [10], 0.973; in experiment [11], 0.63. Moreover, the composite z-score amounted to 0.398 in experiment [12]; 1.31 in [13]; 0.631 in experiment [14]; 1.29 with Lefty1; 0.467 in experiment [16]. Further, in experiment [1], the composite Z-score is 1.74 (inactive). Moreover, the z-score was 1.2 in experiment [15] and 0.62 (inactive) in [17].
For `C[C@@H]1CC[C@H]2C(=O)O[C@H](COc3ccc(C(C)(C)C)cc3)CN2[C@H]1c1ccc(Br)cc1`, the composite z-score with Albumin (Bos taurus) was 0.673; in experiment [2], -0.0716; in [3], 0.0776; in experiment [4], -0.113; in experiment [5] it was -0.231; in experiment [6] it was 0.157. In addition, the composite z-score in the experiment with Sam68 (KHDRBS1) is -0.734; in experiment [7] it was 0.0828; in experiment [8] it was -0.212; in experiment [9], 2.99; in experiment [10], -0.701; in [11], -0.0482. For the same compound, the composite z-score is 0.54 in experiment [12]; -0.123 in experiment [13]; 0.0203 in [14]; 0.0924 with Lefty1; 0.148 in experiment [16]. Further, the composite Z-score in experiment [1] is 0.458 (inactive). Further, the z-score is 1.87 in [15] and -1.36 (inactive) in [17].
On to `CO[C@H]1COC(=O)[C@@H]2CCCN2C(=O)CC=C[C@@H](C)[C@H](OC)COC(=O)CC=C[C@@H]1C`, for which the composite z-score in the experiment with Albumin (Bos taurus) is -0.806; in experiment [2], 0.0753; in experiment [3], -0.0931; in [4] it was -0.235; in experiment [5], -0.0693; in [6] it was 0.0482. Besides, the composite z-score was 1.28 with Sam68 (KHDRBS1); 1.38 in [7]; -1.28 in experiment [8]; -0.287 in experiment [9]; -0.52 in experiment [10]; -0.0405 in [11]. Further, the composite z-score was -0.624 in [12]; 1.36 in experiment [13]; 1.21 in experiment [14]; 1.62 with Lefty1; -0.705 in experiment [16]. The composite Z-score in [1] is 1.31 (inactive). The z-score is 1.59 in experiment [15] and -1.87 (inactive) in experiment [17].
As for `COC(=O)CC1OC1[C@H](C)[C@@H](OC)C(C)C` (stereo not given in full), the composite z-score with Albumin (Bos taurus) is -0.294; in [2], -0.0647; in [3], -0.124; in [4], 0.232; in experiment [5] it was -0.64; in [6], 0.229. In addition, the composite z-score in the experiment with Sam68 (KHDRBS1) was -0.22; in experiment [7] it was 1.03; in experiment [8] it was -0.321; in experiment [9], -0.0177; in [10], 0.212; in experiment [11], -0.405. The composite z-score was 0.745 in experiment [12]; 0.623 in [13]; 0.443 in [14]; 0.786 in the experiment on Lefty1; 0.733 in experiment [16]. Besides, the composite Z-score in experiment [1] was 0.406 (inactive). Besides, the results for the z-score in experiment [15] and in [17] were 3.01 and -1.73 (inactive), respectively.
In the case of `COC(=O)CC=C[C@H](C)[C@@H](OCc1ccccc1Br)C(C)C`, the composite z-score with Albumin (Bos taurus) is -0.0311; in experiment [2], -0.0343; in experiment [3], -0.113; in [4], -0.279; in experiment [5], 0.164; in [6], 0.0326. Moreover, the composite z-score in the experiment on Sam68 (KHDRBS1) is -0.385; in experiment [7] it was 0.382; in experiment [8] it was 0.112; in experiment [9], 0.219; in [10], -0.161; in experiment [11], 0.0767. Further, the composite z-score in experiment [12] was -0.263; in experiment [13], 0.292; in experiment [14], -0.0207; with Lefty1, 0.646; in experiment [16], 0.0141. Besides, the composite Z-score in experiment [1] is -0.0469 (inactive). In addition, the results for the z-score in experiment [15] and in experiment [17] were 1.32 and -0.401 (inactive), respectively.

The values are drawn from PubChem BioAssay.
